Measurements published in the supplement of paper PMC10849652.
Of roughly 8,800 targets only a part is listed; those with a hit were picked by preference. About 0.5% of all pairs of compound and target were hits.

Key:
Test in all cases: log2 fold change, soluble protein after heating vs DMSO (PISA); higher = thermal stabilisation; K562 lysate, 10 uM; active = over 0.2 and 3.5 SD of the protein, either way, in both replicates (recomputed)
[1] = compound: C1=CC=C(C=C1)[C@H](COC2=CC3=C(C=C2)NC(=O)N3)NC(=O)C4=CC=CN(C4=O)CC5=CC(=C(C=C5)F)F
Summary of the method: (§1)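 Dounce homogenisation of K562 pellets in PBS pH 7.4 with 1 mM MgCl2 produced a crude extract, used at 1 mg/mL protein. Exposure to 10 μM compound lasted 30 min, and aliquots were then heated for 3 min across 48°C-58°C, pooled and brought to 0.5% NP-40 at 4°C. The supernatant after 21,000xg for 90 min was quantified by TMTpro 16plex LC-MS/MS with channel sums equalised. Duplicate values are given as log-two fold change in thermal stability relative to solvent controls.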

[2] = compound: CC1=C(SC2=C1C(=N[C@H](C3=NN=C(N32)C)CC(=O)N)C4=CC=C(C=C4)Cl)C
Summary of the method: as §1

[3] = compound: CC1=C2C(=CC=C1)N=C(N(C2=O)C3=CC=CC=C3C)CN4C=NC5=C(N=CN=C54)N
Summary of the method: as §1

[4] = compound: Cc1sc2c(c1C)C(c1ccc(Cl)cc1)=N[C@@H](CC(=O)OC(C)(C)C)c1nnc(C)n1-2
Summary of the method: as §1

[5] = compound: c1ccc([C@@H]2C[C@H]2NC2CCNCC2)cc1
Summary of the method: as §1

Measured: log2 fold change

PPIE (UniProt Q9UNP9)
inactive: [1] 0.033 | [2] -0.023 | [3] 0.026 | [4] -0.04 | [5] -0.144

PMPCA (UniProt Q10713)
Sequence of UniProt Q10713 (Q10713 whole entry, looked up): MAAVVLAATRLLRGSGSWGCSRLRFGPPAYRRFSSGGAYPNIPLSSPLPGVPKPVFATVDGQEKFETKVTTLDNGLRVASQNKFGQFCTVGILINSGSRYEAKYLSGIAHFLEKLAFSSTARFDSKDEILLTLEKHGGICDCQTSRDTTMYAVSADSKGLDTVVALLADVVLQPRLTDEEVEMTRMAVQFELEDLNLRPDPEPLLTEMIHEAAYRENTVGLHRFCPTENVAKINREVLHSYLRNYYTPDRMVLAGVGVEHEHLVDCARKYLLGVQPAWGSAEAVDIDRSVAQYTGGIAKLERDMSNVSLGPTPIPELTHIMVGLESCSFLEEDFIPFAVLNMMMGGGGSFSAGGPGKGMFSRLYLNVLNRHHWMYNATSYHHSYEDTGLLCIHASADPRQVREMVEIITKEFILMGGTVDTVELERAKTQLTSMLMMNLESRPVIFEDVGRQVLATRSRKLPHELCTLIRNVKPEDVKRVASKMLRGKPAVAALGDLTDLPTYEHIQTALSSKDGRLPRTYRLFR
inactive: [1] 0.019 | [2] 0.031 | [3] 0.028 | [4] -0.013 | [5] -0.012

PRKCB isoform 2 (UniProt P05771)
Sequence of UniProt P05771 (P05771 whole entry, looked up): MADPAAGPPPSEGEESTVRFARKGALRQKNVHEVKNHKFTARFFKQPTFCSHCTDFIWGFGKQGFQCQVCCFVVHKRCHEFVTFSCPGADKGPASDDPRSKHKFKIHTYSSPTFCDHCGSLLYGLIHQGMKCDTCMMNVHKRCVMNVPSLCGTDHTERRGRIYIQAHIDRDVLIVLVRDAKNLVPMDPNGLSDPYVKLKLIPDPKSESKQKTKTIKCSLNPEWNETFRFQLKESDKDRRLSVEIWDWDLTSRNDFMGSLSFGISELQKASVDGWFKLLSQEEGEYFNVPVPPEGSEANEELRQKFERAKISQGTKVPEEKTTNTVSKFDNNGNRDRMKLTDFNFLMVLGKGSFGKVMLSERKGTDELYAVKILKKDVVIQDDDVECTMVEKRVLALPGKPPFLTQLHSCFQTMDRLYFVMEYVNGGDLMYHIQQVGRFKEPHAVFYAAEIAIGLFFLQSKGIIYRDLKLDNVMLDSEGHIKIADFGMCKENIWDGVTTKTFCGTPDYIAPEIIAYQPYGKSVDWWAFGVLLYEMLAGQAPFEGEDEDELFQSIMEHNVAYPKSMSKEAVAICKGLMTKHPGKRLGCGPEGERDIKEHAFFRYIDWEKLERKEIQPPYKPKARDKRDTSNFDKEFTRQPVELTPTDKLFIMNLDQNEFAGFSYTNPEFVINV
inactive: [1] -0.007 | [2] -0.022 | [3] 0.086 | [4] 0.07 | [5] -0.005

PDCD10 (UniProt Q9BUL8)
Sequence of UniProt Q9BUL8 (Q9BUL8 whole entry, looked up): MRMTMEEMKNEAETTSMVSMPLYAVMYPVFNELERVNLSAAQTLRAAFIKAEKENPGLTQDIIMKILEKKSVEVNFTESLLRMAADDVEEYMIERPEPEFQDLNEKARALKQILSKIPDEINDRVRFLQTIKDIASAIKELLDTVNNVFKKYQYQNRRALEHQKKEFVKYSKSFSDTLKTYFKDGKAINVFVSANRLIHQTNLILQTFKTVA
inactive: [1] -0.005 | [2] 0.02 | [3] -0.013 | [4] -0.042 | [5] -0.064

PUF60 (UniProt Q9UHX1)
Sequence of UniProt Q9UHX1 (Q9UHX1 whole entry, looked up): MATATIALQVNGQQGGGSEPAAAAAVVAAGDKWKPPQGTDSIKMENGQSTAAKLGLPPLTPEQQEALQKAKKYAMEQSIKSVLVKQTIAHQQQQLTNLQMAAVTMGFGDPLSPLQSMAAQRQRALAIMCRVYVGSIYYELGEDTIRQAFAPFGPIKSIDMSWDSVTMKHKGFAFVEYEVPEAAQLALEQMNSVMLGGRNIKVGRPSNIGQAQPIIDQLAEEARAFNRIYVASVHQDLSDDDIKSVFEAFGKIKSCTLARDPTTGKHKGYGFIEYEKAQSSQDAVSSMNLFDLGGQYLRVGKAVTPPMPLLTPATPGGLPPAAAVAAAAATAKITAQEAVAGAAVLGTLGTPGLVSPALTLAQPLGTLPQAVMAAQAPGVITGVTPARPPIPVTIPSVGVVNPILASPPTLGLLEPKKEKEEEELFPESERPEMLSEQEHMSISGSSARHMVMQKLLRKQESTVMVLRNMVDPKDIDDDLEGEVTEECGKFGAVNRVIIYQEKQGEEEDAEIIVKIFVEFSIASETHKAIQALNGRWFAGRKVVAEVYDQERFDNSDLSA
inactive: [1] -0.017 | [2] 0.006 | [3] 0.004 | [4] 0.028 | [5] 0.059

PPP2R5C isoform 4 (UniProt Q13362)
Sequence of UniProt Q13362 (Q13362 whole entry, looked up): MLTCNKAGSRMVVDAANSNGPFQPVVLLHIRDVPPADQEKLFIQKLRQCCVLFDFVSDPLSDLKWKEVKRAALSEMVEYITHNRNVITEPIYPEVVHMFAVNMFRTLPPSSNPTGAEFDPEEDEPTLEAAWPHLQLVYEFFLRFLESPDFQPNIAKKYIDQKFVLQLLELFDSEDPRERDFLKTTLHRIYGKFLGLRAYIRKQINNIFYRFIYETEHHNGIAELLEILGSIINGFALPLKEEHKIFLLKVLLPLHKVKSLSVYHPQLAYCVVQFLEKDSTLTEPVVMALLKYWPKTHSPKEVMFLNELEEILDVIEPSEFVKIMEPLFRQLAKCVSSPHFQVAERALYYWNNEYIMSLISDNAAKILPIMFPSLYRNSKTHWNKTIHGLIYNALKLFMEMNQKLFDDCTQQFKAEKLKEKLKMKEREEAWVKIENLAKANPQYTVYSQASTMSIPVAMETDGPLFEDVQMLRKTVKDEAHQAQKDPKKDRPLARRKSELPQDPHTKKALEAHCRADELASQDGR
inactive: [1] -0.057 | [2] 0.003 | [3] 0.021 | [4] -0.103 | [5] 0.021

PLXNB2 (UniProt O15031)
Sequence of UniProt O15031 (O15031 whole entry, looked up): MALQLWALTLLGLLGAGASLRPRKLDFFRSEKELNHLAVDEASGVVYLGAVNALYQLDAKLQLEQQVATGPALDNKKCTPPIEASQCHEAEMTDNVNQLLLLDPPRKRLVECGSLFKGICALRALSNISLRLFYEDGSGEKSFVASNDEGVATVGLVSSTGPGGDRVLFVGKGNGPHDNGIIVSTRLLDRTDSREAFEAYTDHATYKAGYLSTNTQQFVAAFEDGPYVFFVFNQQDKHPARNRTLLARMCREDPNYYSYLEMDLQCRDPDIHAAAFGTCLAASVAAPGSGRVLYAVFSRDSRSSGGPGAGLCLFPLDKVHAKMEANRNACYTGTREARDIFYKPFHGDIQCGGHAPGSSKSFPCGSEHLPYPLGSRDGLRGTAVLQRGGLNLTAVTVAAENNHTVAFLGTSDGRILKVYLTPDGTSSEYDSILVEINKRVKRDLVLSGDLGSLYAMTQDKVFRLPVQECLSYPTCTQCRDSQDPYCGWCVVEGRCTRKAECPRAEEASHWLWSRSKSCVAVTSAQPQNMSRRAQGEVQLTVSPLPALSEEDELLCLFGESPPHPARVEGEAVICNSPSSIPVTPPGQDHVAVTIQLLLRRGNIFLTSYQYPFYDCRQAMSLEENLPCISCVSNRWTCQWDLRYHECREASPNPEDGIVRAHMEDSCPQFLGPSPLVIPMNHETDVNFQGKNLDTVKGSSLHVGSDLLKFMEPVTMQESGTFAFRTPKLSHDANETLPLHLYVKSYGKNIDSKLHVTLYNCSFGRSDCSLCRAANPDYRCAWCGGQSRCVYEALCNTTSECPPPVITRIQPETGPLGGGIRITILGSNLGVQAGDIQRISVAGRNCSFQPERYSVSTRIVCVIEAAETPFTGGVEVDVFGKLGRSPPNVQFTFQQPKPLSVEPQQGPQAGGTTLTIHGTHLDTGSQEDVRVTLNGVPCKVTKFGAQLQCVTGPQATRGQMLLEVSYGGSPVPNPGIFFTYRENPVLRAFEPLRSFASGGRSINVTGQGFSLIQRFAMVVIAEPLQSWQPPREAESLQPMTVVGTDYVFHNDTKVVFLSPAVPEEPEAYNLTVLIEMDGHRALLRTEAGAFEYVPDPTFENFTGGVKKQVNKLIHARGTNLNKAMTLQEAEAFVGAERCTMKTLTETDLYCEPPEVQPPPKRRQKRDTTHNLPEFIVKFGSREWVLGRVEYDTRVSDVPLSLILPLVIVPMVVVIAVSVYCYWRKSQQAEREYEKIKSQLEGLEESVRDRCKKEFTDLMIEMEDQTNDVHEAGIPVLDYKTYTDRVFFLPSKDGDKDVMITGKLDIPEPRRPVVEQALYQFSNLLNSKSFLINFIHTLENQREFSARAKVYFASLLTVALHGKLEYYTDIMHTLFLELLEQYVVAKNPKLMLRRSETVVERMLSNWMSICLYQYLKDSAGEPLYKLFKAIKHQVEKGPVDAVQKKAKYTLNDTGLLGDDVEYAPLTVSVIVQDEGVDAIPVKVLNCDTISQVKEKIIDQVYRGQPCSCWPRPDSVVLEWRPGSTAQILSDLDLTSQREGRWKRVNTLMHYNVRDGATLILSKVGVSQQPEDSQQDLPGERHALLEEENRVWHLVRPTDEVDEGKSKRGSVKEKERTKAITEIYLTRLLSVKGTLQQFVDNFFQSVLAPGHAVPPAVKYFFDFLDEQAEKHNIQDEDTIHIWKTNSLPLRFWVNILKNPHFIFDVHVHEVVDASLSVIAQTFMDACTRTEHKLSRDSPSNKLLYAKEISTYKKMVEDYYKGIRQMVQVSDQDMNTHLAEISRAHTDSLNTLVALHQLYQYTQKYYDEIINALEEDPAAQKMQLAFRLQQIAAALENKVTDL
inactive: [1] -0.034 | [2] 0.037 | [3] 0.014 | [4] 0.004 | [5] -0.024

PHACTR4 isoform 2 (UniProt Q8IZ21)
inactive: [1] 0.03 | [2] 0 | [3] 0.014 | [4] 0.028 | [5] 0.264

PGPEP1 (UniProt Q9NXJ5)
Sequence of UniProt Q9NXJ5 (Q9NXJ5 whole entry, looked up): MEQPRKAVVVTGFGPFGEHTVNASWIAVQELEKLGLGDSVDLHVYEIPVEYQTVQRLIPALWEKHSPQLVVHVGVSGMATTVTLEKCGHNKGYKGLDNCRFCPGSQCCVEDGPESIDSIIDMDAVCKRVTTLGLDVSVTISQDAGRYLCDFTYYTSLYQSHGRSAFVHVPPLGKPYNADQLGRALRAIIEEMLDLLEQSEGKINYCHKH
inactive: [1] 0.027 | [2] -0.071 | [3] -0.013 | [4] -0.025 | [5] 0.012

PUS1 (UniProt Q9Y606)
Sequence of UniProt Q9Y606 (Q9Y606 whole entry, looked up): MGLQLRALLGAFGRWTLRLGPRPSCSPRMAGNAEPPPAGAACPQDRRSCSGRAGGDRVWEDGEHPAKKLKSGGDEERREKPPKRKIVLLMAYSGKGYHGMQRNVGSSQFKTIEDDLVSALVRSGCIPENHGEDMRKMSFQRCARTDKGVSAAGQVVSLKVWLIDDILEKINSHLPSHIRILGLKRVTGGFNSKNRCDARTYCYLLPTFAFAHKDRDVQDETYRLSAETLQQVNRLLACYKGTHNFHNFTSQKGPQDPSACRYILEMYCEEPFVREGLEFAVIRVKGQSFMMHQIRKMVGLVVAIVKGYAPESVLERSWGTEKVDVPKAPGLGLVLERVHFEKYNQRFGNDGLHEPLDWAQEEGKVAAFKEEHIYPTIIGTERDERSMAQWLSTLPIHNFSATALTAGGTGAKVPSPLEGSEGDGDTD
inactive: [1] 0 | [2] 0.014 | [3] 0.013 | [4] -0.024 | [5] 0.029
